High-throughput results deposited in PubChem by Sanford-Burnham Center for Chemical Genomics.
Hits are enriched below; roughly 2.5% of the tested compounds scored in any of these assays.
Cardio protect = cardioprotection against H2O2-induced cell death, primary screen, uHTS, H9c2 cells, ATPLite luminescence. 360,000 tested, 0.63% active. protection from H2O2 cell death, % at 20 µM. H9c2 cardiomyocytes, H2O2 injury protection, 2 h;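 active = compounds giving at least 50% protection of heart cells from peroxide-induced death in the single-dose screen, raw or plate-pattern-corrected value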;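 note: 0% = DMSO wells with peroxide and 100% = DMSO wells without peroxide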
CRFBP-R2 agonist = agonists of CRF-BP/CRF-R2 complex, primary screen, cell-based, HEK293, calcium dye fluorescence, uHTS | CRF-binding protein / CRF receptor 2 complex (human) | calcium dye fluorescence (FLIPR); percent of saturating CRF peptide response | activation, % at 13.2 µM | 350,000 tested, 0.46% active | AID 588473, 2011;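 active = activation of at least 50%, plus an integration ratio under a set limit after plate pattern correction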;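 note: plate controls were neutral control wells without compound for no effect and CRF at EC100 for full effect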
CRFBP-R2 block = antagonists of CRF-BP/CRF-R2 complex, primary screen, cell-based, HEK293, calcium dye fluorescence, uHTS; CRF-induced calcium fluorescence; inhibition, % at 11.8 µM; 350,000 tested, 0.59% active;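 active = inhibition of the ligand-induced calcium signal above about 50% at the single tested concentration, limit read from the data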
TAG inh = inhibitors of triacylglycerol accumulation, primary screen, cell-based, uHTS, fluorescence, H9c2 | AID 651582, 2012 | 230,000 tested, 0.66% active | inhibition, % at 12.5 µM | H9c2 cells, Nile Red lipid (TAG) fluorescence; cells loaded with 200 µM oleic acid;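 active = pattern-corrected inhibition of lipid staining of at least 50% with the nuclear-stain viability signal not falling by more than 50%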;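 note: 0% = DMSO wells and 100% = triacsin C control wells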
SKN-1 block = suppressors of acrylamide-induced Pgst-4::GFP reporter in worms, primary screen, SKN-1 inhibitor project, whole organism, uHTS, GFP/RFP fluorescence ratio, strain VP596; C. elegans VP596 Pgst-4::GFP/RFP ratio, 24 h; inhibition, % at 21.8 µM; 360,000 tested, 0.49% active; AID 624304, 2012;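 active = interference check ratio from 0.5 to 1.5 plus GFP to RFP signal ratio inhibition reaching or exceeding a fixed threshold, cut at about 30% in these data, passing the limit was not always enough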
hiPSC survival = enhancers of single-cell hiPSC survival, primary screen, ATPlite luminescence. AID 602274, 2012. 360,000 tested, 0.044% active. 100% = ROCK inhibitor wells, 0% = DMSO. survival enhancement, % at 20 µM; in the data active = survival enhancement above about 18%;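 note: cells exposed to compounds for 16 hours before the ATP read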
An asterisk follows results filed as active; / = not tested or not shown.

SMILES | Cardio protect | CRFBP-R2 agonist | CRFBP-R2 block | TAG inh | SKN-1 block | hiPSC survival
CCOC(=O)Nc1cccc2c1-c1ccc([N+](=O)[O-])cc1C2=O | -6 | 5 | 4 | 1 | 40* | 0
Cc1c(-c2csc(N)n2)c2ccccc2n1C | -6 | 1 | 0 | / | 37* | -1
CN(/N=C/c1ccc(-c2ccc([N+](=O)[O-])cc2)o1)c1ccccc1 | -4 | 79* | -93 | / | 10 | 0
Nc1c(C(=O)c2ccc(Cl)cc2)sc2nsc(SCCN3CCOCC3)c12 | -9 | 92* | -73 | -32 | 21 | 0
CCOc1ccc2nc(NC(=O)c3ccco3)sc2c1 | -17 | -1 | -7 | -5 | 35* | -1
O=C1c2ccccc2S(=O)(=O)c2cc(C(=O)N(c3ccccn3)c3ccccn3)ccc21 | 8 | 173* | -58 | / | -8 | 0
CC1=CC(=O)C(C(C)C)=C/C1=N/OS(=O)(=O)c1ccccc1 | -19 | 51* | -63 | 98 | -14 | -1
COc1ccccc1NS(=O)(=O)c1cc(NC(=O)CCc2nc3ccccc3c(=O)[nH]2)ccc1C | 94* | 0 | 1 | 2 | 16 | 0
Oc1c(C(Nc2nccs2)c2ccc(C(F)(F)F)cc2)ccc2cccnc12 (stereo unspecified) | 40 | 3 | -18 | 60* | 4 | 0
O=C1/C(=C/c2ccc(O)cc2)SC(=S)N1Cc1cccnc1 | -7 | 107* | -51 | / | 3 | -1
C/C(=N\N=c1/sc2ccccc2n1C)c1ccccn1 | -2 | 0 | -3 | / | 36* | -3
COCCCn1c(N)c(-c2nc3ccccc3n2C)c2nc3ccccc3nc21 | 11 | 92* | -180 | / | 8 | -2
COc1ccc(NC(=O)C2(C)CCN2C)cc1OC (stereo unspecified) | 2 | / | / | -7 | 18 | -2
C/C=C(\C)CN1CCC(Oc2ccc(C(=O)NCc3ccccn3)cc2)CC1 | 3 | -1 | -1 | 2 | -11 | 0
CCOc1ccc(C2C(C#N)=C(N)N3C(=C2C#N)Sc2ccccc23)cc1 (stereo unspecified) | 2 | 93* | -116 | / | 11 | 0
CC1=NN(c2ccc(C)cc2)C(=O)/C1=C\C=C\c1ccccc1 | -5 | 0 | -28 | -17 | 7 | 1
Cc1ccc(C(=O)Nc2ncc([N+](=O)[O-])s2)cc1 | -16 | 58* | 19 | / | 37* | 0
CCC[C@@H]1C=C(C(=O)OCC)[C@H](c2ccccc2)N1S(=O)(=O)c1ccc(C)cc1 | 0 | / | / | / | 0 | 2
Cc1ccc(/C=C2\SC(=S)N(CCC(=O)NNC(=O)c3ccccc3O)C2=O)cc1 | 7 | 0 | -10 | / | 0 | 0
Cc1ccc(S(=O)(=O)Nc2ccccc2N=Cc2ccc([N+](=O)[O-])cc2[N+](=O)[O-])cc1 | -11 | -5 | -22 | 1 | 20 | 1
COc1ccccc1-n1c(SCC(N)=O)nnc1-c1ccc(S(=O)(=O)N2CCCCC2)cc1 | 0 | 62* | -89 | / | 6 | 1
COc1ccc(N=c2oc3c(OC)cccc3cc2C(=O)NCc2ccco2)cc1OC | 52* | 1 | -9 | / | -12 | -2
COc1cc(/C=C2/SC(=S)N(CCC(=O)N3CCN(C)CC3)C2=O)cc(OC)c1OC | 5 | 1 | 0 | 18 | -14 | -2
CCCCNC(=O)C(NC(=O)c1ccc2c(c1)OCO2)C(=O)c1ccccc1 (stereo unspecified) | / | / | / | / | 7 | /
COc1ccc(/C=N/N2C(=O)CN(C(=O)c3ccccc3)C2c2ccc(OC)cc2)cc1 (stereo unspecified) | 2 | 0 | -17 | -5 | -5 | -1
SMILES | Cardio protect | CRFBP-R2 agonist | CRFBP-R2 block | TAG inh | SKN-1 block | hiPSC survival
COC(=O)C(NC(=O)c1ccc(F)cc1)(Nc1ncc(S(=O)(=O)c2ccc([N+](=O)[O-])cc2)s1)C(F)(F)F (stereo unspecified) | -13 | -5 | 58* | 5 | 12 | 0
O=C(/C=C/c1ccc(N2CCC(c3ccccc3)=N2)cc1)c1ccccc1 | / | 311* | -284 | / | / | /
O=C(COc1cccc(C(F)(F)F)c1)NNC(=O)c1ccc(=O)[nH]c1 | 1 | 2 | 8 | -15 | 4 | 0
C[C@H](CO)N1C[C@H](C)[C@@H](CN(C)C(=O)Nc2ccc(C(F)(F)F)cc2)Oc2c(NC(=O)Nc3ccc4c(c3)OCO4)cccc2C1=O | 6 | 0 | -11 | 19 | 1 | -4
COc1ccc(NC(=O)CCCCC(=O)Nc2ccc(OC)cc2OC)c(OC)c1 | -3 | 2 | 59* | 13 | 21 | 0
C/C(=N\OC(=O)c1ccc(Br)cc1)c1ccccn1 | -7 | -5 | 6 | / | -6 | 2
COC(=O)c1cccc(NC(=O)CCCOc2cccc(C)c2)c1 | -13 | -2 | 12 | 8 | 14 | 0
CCCCC(=O)NC(c1ccc(Cl)cc1)c1ccc2cccnc2c1O (stereo unspecified) | 32 | -2 | 35 | 52* | 35 | -1
CCOC(=O)/C(=C\C=C1/Sc2ccccc2N1CC)C(C)=O | -3 | 313* | -370 | / | 4 | 0
Cn1c(COc2ccccc2)nnc1SCC(=O)c1cccc([N+](=O)[O-])c1 | -1 | 1 | 59* | / | 7 | 1
COc1ccc2cc(C(=O)N/N=C/c3sc4ccccc4c3O)ccc2c1 | 20 | 166* | -179 | / | 6 | -2
COc1ccc(-c2cc(=O)oc3c(O)c(O)ccc23)cc1 | 63* | 0 | -4 | / | 16 | -1
O=C(O)c1ccccc1C(=O)Nc1ccc(Oc2ccccc2)cc1 | -8 | 1 | 9 | 1 | 8 | -1
Cc1ccc(-c2cc(C(=O)Nc3cc(C)on3)c3ccccc3n2)cc1 | -1 | 0 | -33 | 11 | 1 | -2
O=[N+]([O-])c1ccc(N/N=C/c2sc(N3CCOCC3)nc2-c2ccccc2)c(S(=O)(=O)Nc2ccc(Cl)cc2)c1 | -19 | 83* | -55 | / | 11 | 0
COc1ccc(N2C(=O)c3ccccc3NC(=O)C2C(=O)NCC(C)C)cc1 (stereo unspecified) | / | / | / | / | 0 | /
O=C(O)c1ccc(Nc2nc(-c3cc4ccccc4oc3=O)cs2)cc1O | 16 | 61* | -44 | / | -6 | -1
C[C@H]1CN([C@@H](C)CO)C(=O)c2cc(Br)cnc2O[C@H]1CN(C)C(=O)C1CC1 | -1 | 0 | -13 | 4 | 7 | 3
CCOC(=O)/C(=C/C=C1\Sc2ccccc2N1CC)C(C)=O | -10 | 238* | -233 | -14 | 15 | -3
CC1CCN(CCCNC(=O)c2n[nH]c(=O)c3ccccc23)CC1 | 72* | 2 | -3 | 13 | -25 | 4
CC(=O)c1ccc(S(=O)(=O)N2CCN(C(=O)CSc3ccc(C)c(C)c3)CC2)cc1 | -4 | 0 | 0 | / | 10 | 0
